# According to PubChem BioAssay AID1861 (The Scripps Research Institute Molecular Screening Center, 2009):
# Out of some 290,000 compounds screened, about 3,100 (1.1%) were called active. Cut-off read from the data, not from the text of the source: active = inhibition above about 16% (passing the limit was not always enough); inactive = the rest. The full list was thinned out, with actives kept by preference.
# Biological target: Neuropeptides B/W receptor type 1 (Homo sapiens) (UniProt P48145)
# Assay: GPR7 receptor antagonists, primary screen, cell-based, fluorescence, single concentration (AID 1861);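 note: cells stimulated with the agonist NPW; 0% = agonist with vehicle and 100% = vehicle without agonist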
# Conditions: GPR7-expressing cells, fluorescence antagonist assay; at 4.4 µM; hits give high values
# Neuropeptides B/W receptor type 1 (Homo sapiens), sequence (P48145 whole entry, looked up): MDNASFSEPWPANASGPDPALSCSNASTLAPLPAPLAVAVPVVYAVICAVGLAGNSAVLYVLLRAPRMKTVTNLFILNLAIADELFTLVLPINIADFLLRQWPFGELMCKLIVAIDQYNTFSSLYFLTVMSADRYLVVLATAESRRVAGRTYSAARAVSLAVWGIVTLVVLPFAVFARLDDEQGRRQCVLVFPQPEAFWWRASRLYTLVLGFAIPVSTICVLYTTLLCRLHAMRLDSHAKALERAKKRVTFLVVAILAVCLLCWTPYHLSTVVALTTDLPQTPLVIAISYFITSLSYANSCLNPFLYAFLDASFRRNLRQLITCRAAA
row,SMILES,inhibition
1,O=C(c1ccccc1)N1CCN(C(=O)c2cc3nc(-c4ccccc4)cc(C(F)(F)F)n3n2)CC1,-7.13% (inactive)
2,Cc1ccc(-c2c[n+](CC(=O)Nc3ccccc3)c3n2CCC3)cc1,-3.52% (inactive)
3,Cn1cc(CNC(=O)c2ccc(OC3CCN(Cc4ccccn4)CC3)cc2)cn1,-5.98% (inactive)
4,COc1cccc(CNS(=O)(=O)c2csc(C(N)=O)c2)c1,-3.2% (inactive)
5,CC(=O)N1c2ccc(S(=O)(=O)N3CCC(C(=O)NCc4ccc(F)cc4)CC3)cc2CC1C (centres undefined),-4.2% (inactive)
6,COc1ccc(-n2c(C)cc(C(=O)COC(=O)c3cc(OC)c(OC)cc3NC(=O)c3cccs3)c2C)cc1,27.1% (active)
7,COc1ccccc1N1CC(C(=O)Nc2nnc(SCC(=O)NC(C)C)s2)CC1=O (centres undefined),-8.06% (inactive)
8,CCN(CCn1cccn1)Cc1nc(-c2ccc(C(=O)OC)cc2)no1,9.06% (inactive)
9,Cc1ccc(N(Cc2ccccc2O)C(=O)c2ccccc2F)cc1,-15.3% (inactive)
10,COc1cccc(C(=O)NNC(=O)c2cccc(F)c2)c1,-2.7% (inactive)
11,O=C(NC1CCCCC1)C1c2ccccc2C(=O)N1Cc1ccco1 (centres undefined),-11.8% (inactive)
12,CS(=O)(=O)Nc1ccc(C2=NN(S(C)(=O)=O)C(c3cccs3)C2)cc1 (centres undefined),-8.38% (inactive)
13,CCC(C(=O)OCC(=O)Nc1ccc(C(=O)Nc2ccc(OC)cc2)cc1)c1ccccc1 (centres undefined),0.99% (inactive)
14,COC(=O)C(C)Oc1ccc2c(c1)O/C(=C\c1cccc(Br)c1)C2=O (centres undefined),-5.02% (inactive)
15,CCN(CC)S(=O)(=O)c1ccc(N2CCN(C)CC2)c(NC(=O)Nc2ccccc2F)c1,6.45% (inactive)
16,O=C(NCc1ccco1)/C(=C/c1ccco1)NC(=O)c1ccccc1,-4.86% (inactive)
17,CC(C(=O)NC1CCS(=O)(=O)C1)N1C(=O)/C(=C/c2ccc(Cl)cc2)SC1=S (centres undefined),14.5% (inactive)
18,COc1ccc(CNC(=O)COc2cccnc2[N+](=O)[O-])cc1,5.06% (inactive)
19,Cc1cccc(-c2nnc(SCC(=O)O)n2Cc2ccccc2)c1,-5.33% (inactive)
20,Cc1ccc(SCc2c(C(=O)N/N=C/c3cccnc3)nnn2-c2nonc2N)cc1,-12% (inactive)
21,CCCCCc1ccc(-c2cn(Cc3ccc4ccccc4c3)nn2)cc1,2.3% (inactive)
22,COc1ccccc1C1C2=C(COC2=O)Nc2cc3c(cc21)OCO3 (centres undefined),3.72% (inactive)

row,SMILES,inhibition
1,COc1ccc(OCc2nnc3n2N=C(c2ccccc2)C(CC(=O)O)S3)cc1 (centres undefined),-5.82% (inactive)
2,CCN(CC)CCn1cnc2c1c(=O)[nH]c(=O)n2Cc1ccccc1,-8.02% (inactive)
3,O=C(C[n+]1ccccc1)N/N=C/c1ccc(O)cc1,-1.15% (inactive)
4,CC(=O)N1CCCc2cc(S(=O)(=O)N3CCCC(C(=O)N4CCN(c5cccc(Cl)c5)CC4)C3)ccc21 (centres undefined),35.7% (active)
5,Cc1ccc(S(=O)(=O)N(CC(O)CN2CCCCC2)c2cccc([N+](=O)[O-])c2)cc1 (centres undefined),-4.51% (inactive)
6,CCOc1ccc(Cn2nnc(C(=O)NCc3ccccc3)c2N)cc1,35.9% (active)
7,Cc1cc(Cl)ccc1OCCCC(=O)NCc1ccncc1,2.96% (inactive)
8,O=C(Nc1cccc(Cl)c1Cl)c1ccccc1NC(=O)C1CC=CCC1C(=O)O (centres undefined),1.26% (inactive)
9,CS(=O)(=O)Nc1cccc(C2=NN(C(=O)c3cccc(F)c3)C(c3cccs3)C2)c1 (centres undefined),19.9% (inactive)
10,CC(=O)Nc1ccc(S(=O)(=O)NC2Cc3ccccc3C2)cc1,17.6% (inactive)
11,CCn1c2ccc(F)cc2c2nnc(SCCN3CCOCC3)nc21,77.2% (active)
12,COc1ccc(NS(=O)(=O)c2ccc(NC(=O)c3ccc(N(C)S(C)(=O)=O)cc3)cc2)cc1,22.9% (active)
13,CCOc1ccc(NC(=O)CN2CCN(CC(=O)Nc3ccc(OC)cc3)CC2)cc1,2.08% (inactive)
14,COCCCNC(=S)N1CCN(c2nc(-c3cccc(OC)c3)cs2)CC1,42.1% (active)
15,O=[N+]([O-])/C=C/c1ccc2c(ccn2Cc2ccccc2)c1,50.9% (active)
16,Cc1ccccc1CN1C[C@@H]2C[C@@H](c3ccc4nsnc4c3)N3CCC[C@@]23C1=O,-4.53% (inactive)
17,Cc1cccc(-c2nc3ccc(C(=O)NCCN4CCN(C)CC4)cc3nc2-c2cccc(C)c2)c1,31.6% (active)
18,CCOc1ccc(S(=O)(=O)NCCCn2ccnc2)cc1NC(C)=O,-14.2% (inactive)
19,Cc1cccc(-n2c(SCC(=O)Nc3cccc(S(=O)(=O)NC4=NCCCCC4)c3)nc3ccccc3c2=O)c1C,27.4% (active)
20,CCN(CC)S(=O)(=O)c1ccc(NC(=O)c2cnc(C)cn2)cc1,-18.4% (inactive)
21,CC1=CCC2C(=O)N(c3cccc(C(=O)NC(C)c4ccccc4)c3)C(=O)C2C1 (centres undefined),0.74% (inactive)
22,CCOCCCNC(=O)c1ccc(CS(=O)(=O)c2cccc(C(F)(F)F)c2)o1,6.51% (inactive)

row,SMILES,inhibition
1,COc1ccc([N+](=O)[O-])cc1N(CC(O)Cn1nnc2ccccc21)S(=O)(=O)c1ccc(C)cc1 (centres undefined),-11.4% (inactive)
2,COc1ccccc1N1CCN(C(=O)c2ccc(NC3=NC4CS(=O)(=O)CC4S3)cc2)CC1 (centres undefined),-7.21% (inactive)
3,CC1CN(C(=O)CCC(=O)NCc2cccnc2)c2ccccc2O1 (centres undefined),6.78% (inactive)
4,Cn1cc([N+](=O)[O-])c(C(=O)Nc2cnn(Cc3ccc(F)cc3)c2)n1,-7.64% (inactive)
5,CSc1nc2ccc(S(=O)(=O)N3CCc4ccccc43)cc2s1,-0.77% (inactive)
6,Cc1cc(=O)oc(C)c1C(=O)NC1CC(C)(C)NC(C)(C)C1,6.27% (inactive)
7,Cc1ccc(NC(=O)NC(=O)c2ccccc2)cc1F,-0.7% (inactive)
8,N#CC1=C(SCc2ccccc2)NC(=O)C(C#N)C12CCCC2 (centres undefined),-8.17% (inactive)
9,COc1ccc(F)cc1S(=O)(=O)N1CCCCC1,-5.33% (inactive)
10,CCc1nn(CC(=O)N2CCN(CC)CC2)c(=O)c2cccn12,-11.1% (inactive)
11,CC(C)OC(=O)CN1C(=O)c2ccccc2C1=O,20.4% (active)
12,O=C(NCCCN1CCCCC1)c1ccc2c(c1)NC(=O)C(N1CCOCC1)S2 (centres undefined),-14.1% (inactive)
13,CCn1cc(C(=O)NCCC(=O)NCCO)c(=O)c2cc3c(cc21)OCO3,-13.5% (inactive)
14,N#Cc1ccc(CSc2ncccn2)cc1,3.62% (inactive)
15,COc1ccc(C(=O)CN2C(=O)NC(C)(c3ccc(C)cc3)C2=O)cc1OC (centres undefined),22.6% (inactive)
16,CCOC(=O)C1=C(C)NC(=S)NC1c1cccs1 (centres undefined),-3.11% (inactive)
17,Cc1cc(C(=O)COC(=O)c2cccs2)c(C)n1-c1c(C)n(C)n(-c2ccccc2)c1=O,-14.8% (inactive)
18,CC1CN(C(=O)CCC(=O)NCCCN2CCC(Cc3ccccc3)CC2)c2cc(Cl)ccc2O1 (centres undefined),25.7% (active)
19,COC(=O)CN1C(=O)[C@H]2[C@@H](/C=C/c3ccccc3)N3C(=O)CN(CC4CC4)C(=O)[C@@]3(Cc3ccccc3)[C@H]2C1=O,-2.59% (inactive)
20,CCOC(=O)C1CCN(C(=O)CN2C(=O)c3cccnc3Oc3ccc(C)cc32)CC1,-8.59% (inactive)
